We go through 39 sequences from the supplement of paper PMC10681739.
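Wherever RUNX1 binding intensity (PBM fluorescence) in presence of ETS1, normalised to RUNX1-only experiment is given: Full-length recombinant human ETS1 or RUNX1 bound to double-stranded 36-bp genomic probes on microarrays, detected by protein-specific primary antibody and Alexa488 secondary, spot fluorescence as median of four replicate spots.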
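Wherever RUNX1 binding intensity (PBM fluorescence), RUNX1 alone is given: Full-length recombinant human RUNX1 bound to double-stranded 36-bp genomic probes on a high-density microarray, scored as Alexa488 fluorescence per spot via anti-RUNX1 antibody, median of four replicate spots.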

For one assay, the target named is RUNX1 (UniProt Q01196). Nature of the assay: RUNX1 binding intensity (PBM fluorescence), RUNX1 alone (arbitrary fluorescence units); higher = stronger binding. The following applies: RUNX1 concentration 2 nM; ETS1 concentration 0 nM. The method, then: (§1)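 Cooperative gcPBM on 36-bp genomic probes with neighbouring ETS1 and RUNX1 sites. Recombinant human RUNX1 (2 nM) was incubated alone or with ETS1 (25 nM) and detected with anti-RUNX1 antibody plus Alexa488 secondary. Values are medians over 4 replicate spots; the RUNX1+ETS1 data were normalised to the RUNX1-only data. The probes sit in constant array flanks that are not printed.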
Sequence of RUNX1 (Q01196 whole entry): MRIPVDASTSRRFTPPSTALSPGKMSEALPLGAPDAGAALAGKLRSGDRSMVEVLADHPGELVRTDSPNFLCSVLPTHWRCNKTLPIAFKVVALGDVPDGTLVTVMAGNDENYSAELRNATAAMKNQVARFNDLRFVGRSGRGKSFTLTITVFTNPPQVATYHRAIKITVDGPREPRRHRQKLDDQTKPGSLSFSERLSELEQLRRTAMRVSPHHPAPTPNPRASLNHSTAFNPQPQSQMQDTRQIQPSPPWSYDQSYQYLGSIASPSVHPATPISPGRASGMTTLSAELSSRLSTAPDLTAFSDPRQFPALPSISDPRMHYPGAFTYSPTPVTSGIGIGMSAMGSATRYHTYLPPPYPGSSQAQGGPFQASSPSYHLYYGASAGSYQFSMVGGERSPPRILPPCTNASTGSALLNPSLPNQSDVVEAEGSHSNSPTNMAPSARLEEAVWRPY
Take CCAGGCGGAAGCGGCCGGGAGTAGCGCTGCGGTTGG: the RUNX1 binding intensity was determined as 817.
The same measure, in the same setting: the same measure for AATCGCGCAGTTCCGCAGCTGCCGCCCCACAACCGT: 863.
On the same count and under the same terms, then CCCAGAGCTTCCGATTGGCTCTTCTGTGGTGGCGGG, with 1010.
Consider GCATTTACGGGCAGGAAATGAAACCACAGAGTACAA, for which the RUNX1 binding intensity is 1360.
Still for that read-out and setting: the same measure for TTGCTCGGCTTCCTGGAGCTGTGGTCCGTGTGGGCT: 708; for GGGATCCTTCCGCTCCGGGTTAACCCCGACCGCGCC: 795; for CATGGGGAGGAGGAAGTGGTGGCGGCCGCAGGCCAG: 799.
Still for that read-out and setting: the same measure for GCCAAGGCCTTCCGCCGAGTTGGTTTTTGGGTTGTT: 867; for TTAACTCCACGGAAGAATAAACCACCACCGCTCACC: 1080.
Still for that read-out and setting: the same measure for ACGTCAGCATCCGCCGGGCTCGCGGTAAGGTGTGAG: 736; for GTGAGAGGAAGTGGGCGCTGGTTTAATGTGGTCAGC: 834; for CTTCTTCCTGCTGAGACTGATACAGCCCGCAAAGCT: 994.
In turn, TCGCCCACTTCCCCACCTCTCAAAAGACCACAGGCA yielded an RUNX1 binding intensity of 1560.
The same measure, in the same setting: then CCAGTGCAGAAACATCCCTCCTGCCGCAGCTTTGTC, with 1020; and TGACACCAGCCCTGAGGATGTGGTTCATCCTCCCAC, with 868; and TTACTTCCTGAGGGTGCACAGGCTGTGGTCGTCTAT, with 760.
Same read-out and setting: the same measure for TGAGTTTTGTTTCCGATTCACCACAGAAGATACTTT: 2230; for ACGGTGCGTTTCCCCAACTACACCGCACGTCACGGA: 988; for GAGTTCTCCGCTTCCTTGCGGCCGGCGGGATTAGCC: 907.
Same read-out and setting: then CTGGGCGTGGGCTTCCTGCGGCTGAGTGGCAGCTTC, with 740.
In the case of ATGGTCCAGGAAGATAAGGGCTGAAAACCACCCACT, the RUNX1 binding intensity was 857.
AGGCCAGACGCCTTCCGTGGTTTACGGTGAGGGTGG: the RUNX1 binding intensity is 884.
The same measure, in the same setting: the same measure for GCCGGCGGCCGGAAGTCTATCCCGCAGAAGCGCAGC: 736; for GTCCCCTGAATTTTCCTGTGGTTCTTATCACCAGGT: 1180; for GTTCAGCAGGAAGTGGATGTGGATGTGTGGTTGCCA: 826.
The same measure, in the same setting: then CTTTCTGGTTTCCTTCCTTTTTGGTTTTGGTTTCAT, with 1630; and CACTCCCCGAATCCGGTCTGCGGCGCGCTCGGGGCC, with 774; and ACTCACACCACGGAAACTGCGGCTCGGCAGGCTGAG, with 808.
Still for that read-out and setting: the same measure for TATTCAGGCTTCCGGGTGATGTTTGTGGCCACCCGG: 671.
TCCGCCCGCGGATGCTGAGAACCGCAGCTGCACAAG: the RUNX1 binding intensity was found to be 948.
The same measure, in the same setting: the same measure for CCACCTCCTCCGGACGCCGCCCGCAACTGAGCATGC: 1030.
Still for that read-out and setting: the same measure for GGGGGAAGCTTCCTGAGGTGAAATAGACCGCTGTGC: 735.
On the same count and under the same terms, the same measure for CGGGCCGGATCGCCTTCGCCGCCGCCCGCCCGCAAA: 979.
For the sequence ACAGACAGCATCCTGAGCTCGTGGTTAGAACACCCT, the RUNX1 binding intensity stood at 841.
The same measure, in the same setting: the same measure for CTGAGACATCCTGATAATTCTGTGGGTTACCCCAAA: 728; for ACAGGAAATGACTTAGGGAAAGTCCCAACCGCAATC: 1230; for CGGCGCGGCGGACGTTGCTGCGGTAGGACGTGCCCG: 838.
Same read-out and setting: the same measure for GCTGGGCCATCCTGCCACATGCACCGCATCTCTGGG: 759.
The same measure, in the same setting: then CAGTTTATCCTGTGAGAGCCTTGTGGTTCCTACTAA, with 773.

A further assay has as its target RUNX1 (UniProt Q01196). In words: RUNX1 binding intensity (PBM fluorescence) in presence of ETS1, normalised to RUNX1-only experiment (arbitrary fluorescence units); higher = stronger binding. The settings on record: RUNX1 concentration 2 nM; ETS1 concentration 25 nM. The method, then: as §1
CCAGGCGGAAGCGGCCGGGAGTAGCGCTGCGGTTGG: the RUNX1 binding intensity is 1610.
Same read-out and setting: the same measure for AATCGCGCAGTTCCGCAGCTGCCGCCCCACAACCGT: 960; for CCCAGAGCTTCCGATTGGCTCTTCTGTGGTGGCGGG: 1170; for GCATTTACGGGCAGGAAATGAAACCACAGAGTACAA: 3610.
With TTGCTCGGCTTCCTGGAGCTGTGGTCCGTGTGGGCT, the RUNX1 binding intensity was 1020.
Still for that read-out and setting: the same measure for GGGATCCTTCCGCTCCGGGTTAACCCCGACCGCGCC: 1620; for CATGGGGAGGAGGAAGTGGTGGCGGCCGCAGGCCAG: 1070.
Same read-out and setting: the same measure for GCCAAGGCCTTCCGCCGAGTTGGTTTTTGGGTTGTT: 952; for TTAACTCCACGGAAGAATAAACCACCACCGCTCACC: 908; for ACGTCAGCATCCGCCGGGCTCGCGGTAAGGTGTGAG: 1280.
On the same count and under the same terms, then GTGAGAGGAAGTGGGCGCTGGTTTAATGTGGTCAGC, with 2360; and CTTCTTCCTGCTGAGACTGATACAGCCCGCAAAGCT, with 1800; and TCGCCCACTTCCCCACCTCTCAAAAGACCACAGGCA, with 2140.
Consider CCAGTGCAGAAACATCCCTCCTGCCGCAGCTTTGTC, for which the RUNX1 binding intensity was determined as 896.
The same measure, in the same setting: the same measure for TGACACCAGCCCTGAGGATGTGGTTCATCCTCCCAC: 817; for TTACTTCCTGAGGGTGCACAGGCTGTGGTCGTCTAT: 2070; for TGAGTTTTGTTTCCGATTCACCACAGAAGATACTTT: 2560.
The same measure, in the same setting: the same measure for ACGGTGCGTTTCCCCAACTACACCGCACGTCACGGA: 827; for GAGTTCTCCGCTTCCTTGCGGCCGGCGGGATTAGCC: 1030; for CTGGGCGTGGGCTTCCTGCGGCTGAGTGGCAGCTTC: 997.
The same measure, in the same setting: then ATGGTCCAGGAAGATAAGGGCTGAAAACCACCCACT, with 824; and AGGCCAGACGCCTTCCGTGGTTTACGGTGAGGGTGG, with 799.
As to GCCGGCGGCCGGAAGTCTATCCCGCAGAAGCGCAGC, the RUNX1 binding intensity was determined as 1900.
Same read-out and setting: the same measure for GTCCCCTGAATTTTCCTGTGGTTCTTATCACCAGGT: 1360; for GTTCAGCAGGAAGTGGATGTGGATGTGTGGTTGCCA: 1290; for CTTTCTGGTTTCCTTCCTTTTTGGTTTTGGTTTCAT: 2830.
Same read-out and setting: the same measure for CACTCCCCGAATCCGGTCTGCGGCGCGCTCGGGGCC: 1250; for ACTCACACCACGGAAACTGCGGCTCGGCAGGCTGAG: 885; for TATTCAGGCTTCCGGGTGATGTTTGTGGCCACCCGG: 1510.
For TCCGCCCGCGGATGCTGAGAACCGCAGCTGCACAAG, the RUNX1 binding intensity worked out at 827.
Turning to CCACCTCCTCCGGACGCCGCCCGCAACTGAGCATGC, the RUNX1 binding intensity was determined as 1230.
Still for that read-out and setting: then GGGGGAAGCTTCCTGAGGTGAAATAGACCGCTGTGC, with 960; and CGGGCCGGATCGCCTTCGCCGCCGCCCGCCCGCAAA, with 866.
The same measure, in the same setting: the same measure for ACAGACAGCATCCTGAGCTCGTGGTTAGAACACCCT: 985.
For CTGAGACATCCTGATAATTCTGTGGGTTACCCCAAA, the RUNX1 binding intensity turned out to be 1280.
In the case of ACAGGAAATGACTTAGGGAAAGTCCCAACCGCAATC, the RUNX1 binding intensity was 1530.
Still for that read-out and setting: the same measure for CGGCGCGGCGGACGTTGCTGCGGTAGGACGTGCCCG: 875; for GCTGGGCCATCCTGCCACATGCACCGCATCTCTGGG: 878.
The same measure, in the same setting: then CAGTTTATCCTGTGAGAGCCTTGTGGTTCCTACTAA, with 859.
